Source: PubChem (ICCB-Longwood Screening Facility, Harvard Medical School)
S aureus helic: S. aureus DNA helicase inhibition; purified S. aureus helicase, fluorescence unwinding assay; inhibition, % (no concentration beside the values); 0.05% of 120,000 active; AID 485395; in the data active = inhibition above about 25%, passing the limit was not always enough;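 note: 0% = mean of negative control wells and 100% = mean of positive control wells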
Sa growth 42C: blocks Staphylococcus aureus growth; 0.53% of 170,000 active; relative growth, % (no concentration beside the values); AID 720641; S. aureus RN4220 growth, OD600, 20 h, 42 °C; active compounds read low;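 active = relative growth at most 50% at the other temperature and 20+ points below 30 °C, or under 10% at both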
* marks the source's active call; other numbers are inactive results; x = not tested or not shown. This is one part of a sample in which hits are shown more often than they occur.

SMILES | S aureus helic | Sa growth 42C
COc1cc(C(=O)N=C2C(C)=CC(=O)C=C2C)cc(OC)c1OC | 1.0 | -0.6*
C[N+]1(CC(=O)OCCCC2CCCCC2)CCCCC1 | 5.0 | 97.6
CCCc1nc2c3ccccc3nc(=S)n2[nH]1 | -18.0 | 1.7*
CSc1ccc(S(=O)(=O)N(C)C)cc1 | 0.0 | 108.0
CC1CN(Cc2csc(Nc3ccccc3)n2)CC(C)O1 (stereo not given) | 12.0 | 0.7*
Cc1ccc(Cc2c[nH]c(=S)s2)cc1 | 9.0 | 22.9*
O=C(CCN1CCOCC1)c1ccc(O)cc1 | x | 101.9
CCc1nc2n(n1)C(c1ccc3c(c1)OCO3)C(C(=O)Nc1ccccc1OC)=C(C)N2 (stereo not given) | -4.0 | 74.6
O=C1C=CC(=O)N1CC1CCCO1 (stereo not given) | -3.0 | 103.4
Cc1ccccc1Cc1c(C)nc2c(-c3ccccc3)c(C)[nH]n2c1=O | x | 0.5*
CCOc1cc(/C=C2/SC(=N)N(c3nccs3)C2=O)ccc1OCCN1CCOCC1 | 9.0 | 8.0*
COc1c(N2C[C@@H]3CCCN[C@@H]3C2)c(F)cc2c(=O)c(C(=O)O)cn(C3CC3)c12 | x | -0.9*
COc1ccc2c(Sc3ccccc3)c(C(=O)N3CCc4ccccc43)[nH]c2c1 | -18.0 | 139.7
O=C1OCCN1/N=C/c1ccc([N+](=O)[O-])o1 | x | -0.9*
CC(=O)N1CCN(Cc2csc(Nc3ccccc3)n2)CC1 | -6.0 | 105.5
N#Cc1c(O)c2ccccc2[nH]c1=O | -14.0 | 96.9
CCN(c1ccc2oc3ccccc3c2c1)S(=O)(=O)c1ccc(C#N)cc1 | -8.0 | 45.5*
CCCCN(CC)c1nc(N)c2c(N)nc(SCC(=O)O)cc2c1C#N | -15.0 | 6.2*
COCCNC(=O)CN1CCc2ccccc2C1 | -8.0 | 96.2
CCC(C)C(C(=O)Nc1ccc(OC)c(OC)c1)N1Cc2ccccc2C1=O (stereo not given) | -15.0 | 79.2
N#CC(C#N)=C(Nc1ccc(Br)cc1)SCc1ccc(F)cc1 | -13.0 | 30.9
C=CC[n+]1ccc(/C=C/c2ccccc2O)c2ccccc21 | 42.0* | 34.1
CCOC(=O)c1cccc2c1-c1ccccc1C2=O | x | 81.8
CN(C)c1ccc(CNC(=O)C(Cc2ccccc2)n2cccc2)cc1 (stereo not given) | 1.0 | 90.3
Cc1cccc(CS(=O)(=O)c2ncc(Cl)c(C(=O)Nc3nnc(C(C)C)s3)n2)c1 | x | 5.0*
SMILES | S aureus helic | Sa growth 42C
CC(C)(O/N=C(\C(=O)N[C@@H]1C(=O)N2C(C(=O)[O-])=C(C[n+]3ccccc3)CSC12)c1csc(N)n1)C(=O)O (stereo not given in full) | x | 69.3
Cc1ccc(Nc2c(-c3ccc(O)cc3)nc3cccc(C)n23)cc1 | x | 108.6
CC(C)OC(=O)c1ccc2[nH]c3c(c2c1)CCCC3 | 10.0 | 33.7*
CCOC(=O)C1=C(O)c2ccccc2C1=O | 4.0 | 122.0
CC(=O)N(CCc1ccccc1)Cc1nc2ccccc2c(=O)[nH]1 | 9.0 | 97.4
CCC1OC(=O)[C@H](C)C(=O)[C@H](C)[C@@H](OC2O[C@H](C)C[C@H](N(C)C)[C@H]2O)[C@](C)(OC)C[C@@H](C)C(=O)[C@H](C)[C@H]2N(CCCCn3cnc(-c4cccnc4)c3)C(=O)OC12C (stereo not given in full) | x | -1.0*
CC1CCCC(C)N1C(=O)COC(=O)c1ccc(N2C(=O)c3ccccc3C2=O)cc1 (stereo not given) | 3.0 | 97.7
CC1SC(=N)N(c2ncc(Cc3ccccc3Cl)s2)C1=O (stereo not given) | 1.0 | -1.0*
O=C(CC12CC3CC(CC(C3)C1)C2)NO | 11.0 | 93.6
Cc1ccc(NC(=O)CSC2CC(=O)NC2=O)cc1 (stereo not given) | -29.0 | 72.2
CCN1CCN(Cc2cc(Cl)c3cccnc3c2O)CC1 | 27.0 | 74.3
COc1ccc(-c2nnn(CC(=O)N(c3ccccc3)C(C(=O)NC3CCCC3)c3ccco3)n2)cc1 (stereo not given) | 17.0 | 47.5*
Cc1cc(S(=O)(=O)NCc2csc(-c3cccs3)n2)c(C)s1 | x | 102.3
Cn1c(C(=O)Nc2ccc3c(c2)NC(=O)CC3)cc(=O)n(C)c1=O | 16.0 | 91.2
CCOC(=O)Oc1cc2oc(=O)sc2cc1Cl | 32.0 | 4.9*
Cc1cccc(Cn2nnc3c(=O)[nH]c(C4CCCN(C(=O)c5ccccc5Cl)C4)nc32)c1 (stereo not given) | x | 92.8
Cc1ccc(S(=O)(=O)NCCc2csc(-c3ccc(Cl)cc3)n2)cc1 | x | 93.1
OCC1(CO)COC2(CCN(Cc3ccccc3)CC2)N1 | 9.0 | 90.8
c1ccc(C2CCCCS2)cc1 (stereo not given) | 14.0 | 110.0
COc1cccc(OC)c1Cn1nnc2c(=O)[nH]c(C3CCN(C(=O)c4ccccc4)CC3)nc21 | x | 10.8
CC(C)CN1CCOC(CNC(=O)NC2CCCCC2)C1 (stereo not given) | 3.0 | 80.7
O=c1[nH]nc(SCc2ccc(Cl)cc2Cl)c(=O)[nH]1 | -10.0 | 89.8
Oc1c(CN2CCCCC2)cc(Cl)c2cccnc12 | 13.0 | x
O=C(NCc1nc(-c2ccc(C(F)(F)F)cc2)no1)C1CCCCC1 | x | 120.7
O=C(C=C1SCCS1)c1cccs1 | x | 99.4
SMILES | S aureus helic | Sa growth 42C
N#Cc1ccc(CONC(=O)c2cccs2)cc1 | 9.0 | 100.2
O=S(=O)(c1cc(Cl)ccc1Cl)N1CCCCC1 | x | 109.3
Cc1ccc2nc(COC(=O)C(NS(=O)(=O)c3ccc4c(c3)OCCO4)C(C)C)cc(=O)n2c1 (stereo not given) | 12.0 | 89.6
O=S(=O)(c1cc(Cl)ccc1Cl)N1CCCC1 | 1.0 | 49.0*
Cc1noc(C)c1C(=O)Nc1nnc(SCC(=O)O)s1 | -12.0 | 104.3
Cc1ccc(OCC(=O)Nc2cccc3ccc(C)nc23)c(C)c1 | x | 98.6
Cc1cc(C)[nH]c(=S)n1 | -4.0 | 77.2
Cc1cc(=O)[nH]c(SCC(=O)N2CCNC2=O)c1C#N | -3.0 | 104.8
CC(=O)/C=C(\O)c1ccc(Cl)cc1 | 12.0 | 84.0
OCc1ccc(OCc2ccc(F)cc2)cc1 | x | 113.4
CSc1nc2scc(-c3cccs3)c2c(=O)n1CC(C)C | 15.0 | 104.8
Cc1ccc2c(Cl)cc(Cl)c(OCC(=O)Nc3c(F)cccc3F)c2n1 | -19.0 | -0.2*
CCSc1ccc(SC#N)s1 | 14.0 | -0.4*
O=C(Nc1ccccc1)Nc1ccc2snnc2c1 | 13.0 | 13.5
Cc1ccc(C(=O)N2CC3(C)CC2CC(C)(C)C3)cc1 (stereo not given) | 8.0 | 125.3
N=C1S/C(=C\c2ccc(F)cc2)C(=O)N1c1nccs1 | 18.0 | 5.1*
Cc1ccc(C)c(NC(=O)c2ccccc2)c1 | -1.0 | 85.7
CN(C)C(=O)c1cn(-c2ccccc2)nc1-c1cccs1 | -14.0 | 80.6
Cc1cccc(OC(=O)c2cc(-c3ccc4c(c3)OCCO4)on2)c1 | x | 1.8*
Cc1ccccc1Cn1nnc2c(=O)[nH]c(C3CCN(C(=O)c4ccccc4)CC3)nc21 | x | 3.5*
CC1(C)C(C(=O)O)N2C(=O)CC2S1(=O)=O (stereo not given) | -35.0 | 27.1*
C=C1c2c(Cl)ccc(O)c2C(O)=C2C(=O)[C@]3(O)C(O)=C(C(N)=O)C(=O)[C@@H](N(C)C)[C@@H]3[C@@H](O)[C@H]12 | x | -0.9*
Cc1[nH]n2c(=O)cc(-c3ccccc3Cl)nc2c1-c1ccccc1 | x | 32.4
CC1COc2c(N3CCN(C)CC3)c(F)cc3c(=O)c(C(=O)N4CCN(S(=O)(=O)c5ccccc5)CC4)cn1c23 (stereo not given) | -9.0 | 89.9
CCOC(=O)/C(C#N)=C/c1ccc2c(c1)c1ccccc1n2CC | 10.0 | 109.7
FC(F)(F)c1nc(NNC(=S)NCC2CCCO2)c2ccccc2n1 (stereo not given) | -3.0 | 56.0
COc1cccc(OC)c1C(=O)N1CCN(C(=O)c2ccccc2)CC1 | 23.0 | 96.0
Cn1c(SCc2cc(=O)oc3cc(O)c(O)cc23)nc2ccccc21 | 67.0* | 70.9
O=c1[nH]nc(CSc2ccc(Cl)cc2)c2ccccc12 | x | 107.1
O=C(Nc1cccc(C(F)(F)F)c1)c1ccc2snnc2c1 | x | 98.6
